# Data: PubChem BioAssay AID1053126 (Broad Institute, 2014)
# Entries with a potency or affinity are not part of this list. Active and inactive are the calls of the source.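 The calls were made as follows: active = cell killing with a fitted half-effect concentration at or below twice the top valid dose; inconclusive = flat curve with 30 to 70 percent drop, or poor fit; inactive = the rest.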
# Assay: HEK293T cell cytotoxicity, dose response, cytotoxicity control, ATP luminescence, cherry-pick, set 6 (AID 1053126)
# Details: HEK293T viability, CellTiter-Glo ATP luminescence, 72 h; series mostly up to 26 µM
row,Compound,outcome
1,CCOc1ccc(C2C(C#N)=C(N)Oc3cc(O)ccc32)cc1OCC (stereo not drawn),inactive
2,C=Cc1ccc(Cn2c(C)c(C(=O)NCc3cccc(C)c3)sc2=O)cc1,inactive
3,O=C(O)c1ccc(N/N=C/c2ccc(-c3ccccc3Cl)o2)cc1,inactive
4,COc1ccc(Cn2nnnc2C(CC(C)C)N2CCC(C(N)=O)CC2)cc1 (stereo not drawn),inactive
5,CCC(C)n1c(=N)c(C#N)cc2c(=O)n3cccc(C)c3nc21 (stereo not drawn),inactive
6,CSC1=NSC2=NC(=O)/C(=C/c3coc4ccc(O)cc4c3=O)C(=N)N12,inactive
7,Cc1noc(C)c1S(=O)(=O)N(CC(=O)N1CCCCCC1)c1ccc(C(C)C)cc1,inactive
8,COc1ccc(CCN=C(N)NS(=O)(=O)c2ccc(F)cc2)cc1,inactive
9,Cc1cc(CNC(=O)c2ccc3c(c2)OCO3)c2ccccc2n1,inactive
10,O=C(Cn1ccc([N+](=O)[O-])n1)N1CCCCCC1,inactive
11,CCCCCCc1cc2cc(S(=O)(=O)c3ccc(F)cc3)c(=O)oc2cc1O,inactive
12,COc1ccc(NC(=O)C2CCC(CNS(=O)(=O)c3cccs3)CC2)cc1 (stereo not drawn),inactive
13,CCc1nc2ccc(C(=O)NCCc3c[nH]c4ccccc34)cn2c1N(C=O)CCC(C)C,inactive
14,CC(C)OCCCn1c(=N)c(C(N)=S)cc2c(=O)n3ccccc3nc21,inactive
15,CCC(=O)N1C(C(=O)NCc2ccc(OC)cc2)CSC1c1ccc(OC)cc1 (stereo not drawn),inactive
16,Cc1cccn2c(=O)c3cc(C(=O)NCc4ccco4)c(=N)n(CCc4ccccc4)c3nc12,inactive
17,O=C1c2ccccc2S(=O)(=O)c2cc(N3CCC(C(=O)N4CCCCC4)CC3)ccc21,inactive
18,CCN(CC)Cc1c(O)c(Cl)cc2c(C)cc(=O)oc12,inactive
19,CN1c2ccc(Cl)cc2C(=O)NC1C1CC=CCC1 (stereo not drawn),inactive

row,Compound,outcome
1,Cc1nc2ccccc2c2oc(C(=O)NCCCN3CCC(C)CC3)cc12,inactive
2,CN(C)CCOCCOc1ccc(Cl)c2ccccc12,inactive
3,Cc1oc(/N=C/c2ccc(F)cc2)c(C#N)c1C,inactive
4,CCNC(=O)c1cc2c(=O)n3cccc(C)c3nc2n(Cc2ccc(C)cc2)c1=N,inactive
5,NC(=O)c1cc([N+](=O)[O-])ccc1NCc1cccnc1,inactive
6,CCN(CC)c1ccc2cc(C(N)=O)c(=O)oc2c1,inactive
7,CCCCCCc1cc2cc(S(=O)(=O)c3ccc(C)cc3)c(=O)oc2cc1O,inactive
8,Cc1c(Nc2c3ccccc3nc3ccccc23)c(=O)n(-c2ccccc2)n1C,inactive
9,CCc1nnc(NC(=O)c2ccc(-c3ccccc3F)o2)s1,inactive
10,COc1cc(C2C3=C(CC(C)(C)CC3=O)N(C)C3=C2C(=O)CC(C)(C)C3)cc(Br)c1O,inactive
11,CCOc1ccc(-n2c(SCC(=O)Nc3nccs3)nnc2-c2ccoc2C)cc1,inactive
12,CCOC(=O)C1CCCN(CCCc2ccccc2)C1 (stereo not drawn),inactive
13,COc1cc(C(=O)OCC(C)=O)cc(NC(=O)c2ccco2)c1OC,inactive
14,C=CCc1c(O)c(CC)cc2c(C)cc(=O)oc12,inactive
15,Cn1c(=N)c(S(=O)(=O)c2ccccc2)cc2c(=O)n3ccccc3nc21,inactive
16,CSCCC1(C(=O)O)NC(c2ccccc2O)C2C(=O)N(C(C)C)C(=O)C21 (stereo not drawn),inactive
17,O=[N+]([O-])c1cccc(Nc2c3ccccc3nc3ccccc23)c1,inactive
18,CCOc1ccccc1N=c1oc2cc(O)ccc2cc1C(=O)NCC1CCCO1 (stereo not drawn),inactive
19,CCCCN1C=C(C(=O)OC)C(c2ccccc2Cl)C(C(=O)OC)=C1,inactive
